According to the supplement of paper PMC11732987, “Enantioselective OTUD7B fragment discovery through chemoproteomics screening and high-throughput optimisation” (Communications Chemistry, 2025):
A number with no mark means an inactive call.

Columns and labels:
Experiment in all cases: log2 ratio of Biotin-Ahx-Ub-VS probe labelling (fragment/DMSO); higher = less target engagement (more negative = stronger competition), active = hit call of the paper (q ≤ 0.05, log2 ratio ≤ -1)
Details in all cases: compound concentration: 200 uM; treatment time: 3 h
ALG13 = biological target: T1, ALG13 (UniProt Q9NP73)
T1 sequence (whole entry): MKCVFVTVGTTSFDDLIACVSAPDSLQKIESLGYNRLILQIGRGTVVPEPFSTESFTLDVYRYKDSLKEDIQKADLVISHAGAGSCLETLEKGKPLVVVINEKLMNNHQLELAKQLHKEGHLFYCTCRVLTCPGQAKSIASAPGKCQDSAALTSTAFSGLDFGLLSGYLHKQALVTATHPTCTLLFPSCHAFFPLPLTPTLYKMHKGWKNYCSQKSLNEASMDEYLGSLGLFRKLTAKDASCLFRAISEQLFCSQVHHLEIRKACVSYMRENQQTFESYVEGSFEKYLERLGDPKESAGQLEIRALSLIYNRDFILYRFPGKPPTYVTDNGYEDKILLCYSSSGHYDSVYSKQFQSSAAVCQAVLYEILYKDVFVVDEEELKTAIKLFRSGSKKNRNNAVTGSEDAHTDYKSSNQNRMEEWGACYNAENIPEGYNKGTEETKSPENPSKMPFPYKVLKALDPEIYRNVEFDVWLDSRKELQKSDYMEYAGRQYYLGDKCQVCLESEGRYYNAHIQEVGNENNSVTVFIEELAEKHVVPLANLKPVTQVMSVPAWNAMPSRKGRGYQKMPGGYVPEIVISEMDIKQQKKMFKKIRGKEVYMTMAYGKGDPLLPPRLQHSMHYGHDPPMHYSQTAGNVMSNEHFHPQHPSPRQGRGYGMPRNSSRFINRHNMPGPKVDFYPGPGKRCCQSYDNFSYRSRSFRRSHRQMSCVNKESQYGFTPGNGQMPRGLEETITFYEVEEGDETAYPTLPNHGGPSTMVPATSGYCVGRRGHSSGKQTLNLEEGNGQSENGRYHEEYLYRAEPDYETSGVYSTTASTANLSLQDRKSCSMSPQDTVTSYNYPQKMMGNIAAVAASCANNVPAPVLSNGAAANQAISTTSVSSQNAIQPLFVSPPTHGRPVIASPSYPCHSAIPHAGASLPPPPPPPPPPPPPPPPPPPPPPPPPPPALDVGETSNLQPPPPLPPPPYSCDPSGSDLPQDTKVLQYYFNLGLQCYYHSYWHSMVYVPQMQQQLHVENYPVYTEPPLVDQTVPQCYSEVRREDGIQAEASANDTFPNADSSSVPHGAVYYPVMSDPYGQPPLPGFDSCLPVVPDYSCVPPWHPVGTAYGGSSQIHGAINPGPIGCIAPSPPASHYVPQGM
How it was run: (§1)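 Labelling with Biotin-Ahx-Ub-VS (0.5 µM final, 1 h) followed a 3 h triplicate treatment of HEK293T lysate (495 µg per sample, Tris/CHAPS/IGEPAL buffer with protease inhibitors) with fragment at 200 µM or vehicle. Labelled DUBs were NeutrAvidin-enriched, digested with LysC and trypsin, and run by diaPASEF LC-MS/MS. The values, average log2 fragment/vehicle ratios by unpaired t-test, come from global-median-normalised Spectronaut label-free quantities. Proteins with ≥2 unique peptides were used.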

ATXN3 = ATXN3 (UniProt P54252)
ATXN3, sequence (P54252 whole entry): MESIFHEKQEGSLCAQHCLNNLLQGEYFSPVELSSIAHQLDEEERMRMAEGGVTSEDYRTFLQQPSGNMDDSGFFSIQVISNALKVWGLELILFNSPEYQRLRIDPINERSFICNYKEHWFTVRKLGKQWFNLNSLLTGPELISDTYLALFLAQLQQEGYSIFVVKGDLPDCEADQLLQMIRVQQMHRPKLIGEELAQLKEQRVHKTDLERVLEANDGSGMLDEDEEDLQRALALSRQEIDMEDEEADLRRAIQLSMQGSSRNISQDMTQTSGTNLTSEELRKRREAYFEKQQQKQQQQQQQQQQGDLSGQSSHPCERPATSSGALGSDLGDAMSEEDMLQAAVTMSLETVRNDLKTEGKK
How it was run: as §1

BAP1 = biological target: T2, BAP1 (UniProt Q92560)
T2 sequence (whole entry): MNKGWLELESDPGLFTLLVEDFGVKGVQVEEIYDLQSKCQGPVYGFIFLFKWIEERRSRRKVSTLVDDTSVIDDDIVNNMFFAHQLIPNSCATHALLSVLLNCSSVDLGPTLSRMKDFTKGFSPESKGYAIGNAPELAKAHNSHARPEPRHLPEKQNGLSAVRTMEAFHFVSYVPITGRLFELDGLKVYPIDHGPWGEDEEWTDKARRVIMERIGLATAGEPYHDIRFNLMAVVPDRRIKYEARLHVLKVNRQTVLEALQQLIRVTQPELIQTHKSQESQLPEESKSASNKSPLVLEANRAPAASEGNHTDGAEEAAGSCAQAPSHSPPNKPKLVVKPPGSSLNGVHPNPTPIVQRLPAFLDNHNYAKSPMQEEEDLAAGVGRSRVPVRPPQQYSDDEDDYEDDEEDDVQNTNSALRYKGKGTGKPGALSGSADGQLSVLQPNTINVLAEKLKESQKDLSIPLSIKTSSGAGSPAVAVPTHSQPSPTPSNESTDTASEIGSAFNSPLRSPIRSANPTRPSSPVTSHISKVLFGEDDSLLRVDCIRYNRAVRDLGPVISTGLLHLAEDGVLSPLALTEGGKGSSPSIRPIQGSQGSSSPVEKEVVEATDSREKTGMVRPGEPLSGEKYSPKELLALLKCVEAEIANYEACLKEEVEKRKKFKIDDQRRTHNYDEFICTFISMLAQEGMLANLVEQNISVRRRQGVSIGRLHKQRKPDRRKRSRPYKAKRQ
How it was run: as §1

EIF3F = EIF3F (UniProt O00303)
EIF3F, sequence (O00303 whole entry): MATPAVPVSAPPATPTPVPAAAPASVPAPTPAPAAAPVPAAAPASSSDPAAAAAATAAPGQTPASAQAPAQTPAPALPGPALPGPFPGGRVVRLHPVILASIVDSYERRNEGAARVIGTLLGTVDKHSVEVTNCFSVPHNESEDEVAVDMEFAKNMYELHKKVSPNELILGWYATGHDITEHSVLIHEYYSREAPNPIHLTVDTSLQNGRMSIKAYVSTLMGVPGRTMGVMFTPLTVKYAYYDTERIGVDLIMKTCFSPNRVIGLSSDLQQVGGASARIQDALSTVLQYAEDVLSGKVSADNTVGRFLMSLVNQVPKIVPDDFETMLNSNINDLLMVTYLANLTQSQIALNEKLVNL
How it was run: as §1

EIF3H = EIF3H (UniProt O15372)
EIF3H, sequence (O15372 whole entry): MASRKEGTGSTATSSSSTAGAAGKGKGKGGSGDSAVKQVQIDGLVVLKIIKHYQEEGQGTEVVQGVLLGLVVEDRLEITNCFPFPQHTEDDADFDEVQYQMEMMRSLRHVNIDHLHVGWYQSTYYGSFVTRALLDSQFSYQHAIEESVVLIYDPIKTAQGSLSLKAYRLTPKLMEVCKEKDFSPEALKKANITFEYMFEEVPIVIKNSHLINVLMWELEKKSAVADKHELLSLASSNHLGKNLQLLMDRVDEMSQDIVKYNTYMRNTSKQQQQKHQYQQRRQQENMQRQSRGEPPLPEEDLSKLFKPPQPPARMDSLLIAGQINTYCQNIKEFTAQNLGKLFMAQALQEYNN
How it was run: as §1

FAM105A = biological target: T3, FAM105A (UniProt Q9NUU6)
T3 sequence (whole entry): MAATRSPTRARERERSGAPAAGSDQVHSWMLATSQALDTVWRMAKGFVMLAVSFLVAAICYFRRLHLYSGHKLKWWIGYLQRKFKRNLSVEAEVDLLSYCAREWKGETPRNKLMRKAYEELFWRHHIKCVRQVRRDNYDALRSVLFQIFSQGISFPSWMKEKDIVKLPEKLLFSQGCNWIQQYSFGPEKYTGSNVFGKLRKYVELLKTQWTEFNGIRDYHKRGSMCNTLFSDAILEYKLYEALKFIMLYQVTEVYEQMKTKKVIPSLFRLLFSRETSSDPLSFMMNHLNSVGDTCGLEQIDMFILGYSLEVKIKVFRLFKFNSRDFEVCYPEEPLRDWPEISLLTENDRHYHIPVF
How it was run: as §1

OTUB1 = OTUB1 (UniProt Q96FW1)
OTUB1, sequence (Q96FW1 whole entry): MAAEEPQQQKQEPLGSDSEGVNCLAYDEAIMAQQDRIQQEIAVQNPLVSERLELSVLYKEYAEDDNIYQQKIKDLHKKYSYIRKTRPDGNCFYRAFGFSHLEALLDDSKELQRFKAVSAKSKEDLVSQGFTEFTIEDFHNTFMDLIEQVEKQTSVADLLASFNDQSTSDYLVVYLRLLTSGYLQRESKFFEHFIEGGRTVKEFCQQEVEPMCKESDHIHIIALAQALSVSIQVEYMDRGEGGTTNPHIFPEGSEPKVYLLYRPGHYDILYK
How it was run: as §1

OTUD4 = biological target: T4, OTUD4 (UniProt Q01804)
T4 sequence (whole entry): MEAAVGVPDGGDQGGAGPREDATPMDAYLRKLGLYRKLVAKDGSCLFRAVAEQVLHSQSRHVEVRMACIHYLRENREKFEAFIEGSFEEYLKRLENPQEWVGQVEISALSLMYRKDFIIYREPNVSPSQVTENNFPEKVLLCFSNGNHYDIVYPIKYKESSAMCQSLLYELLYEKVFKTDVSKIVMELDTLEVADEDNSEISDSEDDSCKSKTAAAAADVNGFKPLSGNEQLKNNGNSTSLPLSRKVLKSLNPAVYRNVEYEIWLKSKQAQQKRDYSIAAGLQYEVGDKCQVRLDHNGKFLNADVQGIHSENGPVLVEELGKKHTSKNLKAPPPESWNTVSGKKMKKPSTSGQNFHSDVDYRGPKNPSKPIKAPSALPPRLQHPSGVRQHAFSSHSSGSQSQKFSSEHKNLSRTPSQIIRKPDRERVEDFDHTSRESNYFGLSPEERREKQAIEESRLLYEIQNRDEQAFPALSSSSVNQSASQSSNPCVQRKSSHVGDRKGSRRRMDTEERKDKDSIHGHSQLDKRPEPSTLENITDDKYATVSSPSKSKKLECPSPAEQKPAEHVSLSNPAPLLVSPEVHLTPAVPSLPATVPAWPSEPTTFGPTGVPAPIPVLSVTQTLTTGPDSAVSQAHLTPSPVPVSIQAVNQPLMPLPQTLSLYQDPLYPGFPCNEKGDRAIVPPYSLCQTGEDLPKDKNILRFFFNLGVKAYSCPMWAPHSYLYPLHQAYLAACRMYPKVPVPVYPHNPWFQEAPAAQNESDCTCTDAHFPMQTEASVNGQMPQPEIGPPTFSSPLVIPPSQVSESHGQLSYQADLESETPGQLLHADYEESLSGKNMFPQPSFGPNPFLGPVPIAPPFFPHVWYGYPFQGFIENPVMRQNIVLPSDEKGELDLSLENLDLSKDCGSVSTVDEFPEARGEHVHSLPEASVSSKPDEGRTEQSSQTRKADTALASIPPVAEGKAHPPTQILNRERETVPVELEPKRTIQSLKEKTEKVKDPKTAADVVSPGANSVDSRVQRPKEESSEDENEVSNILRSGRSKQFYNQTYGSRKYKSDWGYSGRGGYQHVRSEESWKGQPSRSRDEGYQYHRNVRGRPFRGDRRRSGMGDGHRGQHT
How it was run: as §1

OTUD5 = biological target: T5, OTUD5 (UniProt Q96G74)
T5 sequence (whole entry): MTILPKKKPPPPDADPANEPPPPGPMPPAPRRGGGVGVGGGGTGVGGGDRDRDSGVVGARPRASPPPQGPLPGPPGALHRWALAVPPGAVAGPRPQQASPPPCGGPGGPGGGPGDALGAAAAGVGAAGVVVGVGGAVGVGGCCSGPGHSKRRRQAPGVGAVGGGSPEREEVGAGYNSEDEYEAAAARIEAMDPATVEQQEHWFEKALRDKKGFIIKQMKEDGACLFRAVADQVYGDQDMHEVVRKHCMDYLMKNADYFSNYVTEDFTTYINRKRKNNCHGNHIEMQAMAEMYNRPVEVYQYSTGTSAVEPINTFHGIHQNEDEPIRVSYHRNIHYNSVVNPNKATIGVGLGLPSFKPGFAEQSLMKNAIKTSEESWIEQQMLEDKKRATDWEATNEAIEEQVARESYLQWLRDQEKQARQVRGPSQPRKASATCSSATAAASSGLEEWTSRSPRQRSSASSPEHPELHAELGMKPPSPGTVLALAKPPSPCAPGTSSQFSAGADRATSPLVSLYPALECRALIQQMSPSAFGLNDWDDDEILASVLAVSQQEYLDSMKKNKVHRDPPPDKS
How it was run: as §1

O=C(CCl)Nc1cc2c(cc1Cl)OCCCO2
log2 ratio of Biotin-Ahx-Ub-VS probe labelling (ALG13): 0.0687 | log2 ratio of Biotin-Ahx-Ub-VS probe labelling (ATXN3): -0.0939 | log2 ratio of Biotin-Ahx-Ub-VS probe labelling (BAP1): -3.43 (active) | log2 ratio of Biotin-Ahx-Ub-VS probe labelling (EIF3F): -0.197 | log2 ratio of Biotin-Ahx-Ub-VS probe labelling (EIF3H): -0.577 | log2 ratio of Biotin-Ahx-Ub-VS probe labelling (FAM105A): 0.278 | log2 ratio of Biotin-Ahx-Ub-VS probe labelling (OTUB1): -0.0827 | log2 ratio of Biotin-Ahx-Ub-VS probe labelling (OTUD4): 0.136 | log2 ratio of Biotin-Ahx-Ub-VS probe labelling (OTUD5): -0.0905
